Screens: PubChem BioAssay, National Center for Advancing Translational Sciences (NCATS)
AmpC inh no detg: AmpC beta-lactamase inhibition without detergent; Potency, µM (series often up to 57.1 µM), for inactives: at the highest dose activity change, negative = inhibition, usual class: inhibitors; actives 0.52% (n = 330,000); P00811; AID 485341; AmpC nitrocefin hydrolysis, absorbance 480 nm, 0.0001% Triton;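 further: potency means the concentration at half of the fitted maximal effect; plate controls were no compound for no effect and no enzyme for full effect; nearly all actives have a fitted effect of over 20% in size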
Target sequence (P00811 whole entry, looked up): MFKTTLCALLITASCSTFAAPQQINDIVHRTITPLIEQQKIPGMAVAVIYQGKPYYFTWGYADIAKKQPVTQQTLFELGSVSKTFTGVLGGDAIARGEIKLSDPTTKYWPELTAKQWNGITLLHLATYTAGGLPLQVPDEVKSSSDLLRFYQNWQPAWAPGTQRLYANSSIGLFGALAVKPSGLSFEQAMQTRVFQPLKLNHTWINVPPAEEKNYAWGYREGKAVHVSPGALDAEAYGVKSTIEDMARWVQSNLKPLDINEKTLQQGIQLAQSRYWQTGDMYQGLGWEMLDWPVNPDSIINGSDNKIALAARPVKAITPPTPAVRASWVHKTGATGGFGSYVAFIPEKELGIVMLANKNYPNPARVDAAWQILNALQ
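AmpC (5.3 nM in the dispensed reagent) in 20 mM phosphate pH 7.0 with 0.01% (detergent screen) or 0.0001% Triton X-100 was preincubated with compounds for 15 min at room temperature. Nitrocefin was then added from an 800 uM solution, and hydrolysis was followed at 480 nm.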
CHX counter: counter-screen hit for Shiga toxin inhibitors, cycloheximide; actives 12% (n = 300,000); cell reporter, cycloheximide protein synthesis inhibition counterscreen; max response, %; AID 2314; in the data active means max response mostly above about 13%, no sharp cut-off; inactive means mostly below about 14%; further: read at 38.3 µM for the half of the compounds with a filed dose; 0% is about no effect
AMA1-RON2 inh: AMA1-RON2 (P. falciparum) interaction inhibition; Potency, µM (top dose mostly 58.2 µM), for inactives: at the top dose activity change, negative = inhibition, actives largely listed as inhibitors; AlphaScreen AMA1-biotinylated RON2 peptide binding; actives 0.2% (n = 360,000); AID 720542;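 further: potency means the concentration at half of the fitted maximal effect; 0% = vehicle wells and -100% = peptide control; nearly all actives have a fitted effect of over 45% in size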
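AMA1 (3D7) with his tag at 25 nM final met compounds first, then biotinylated RON2 peptide at 25 nM; detection used donor plus acceptor beads, 10 µg/mL apiece, read by AlphaScreen after 30 min at room temperature.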
SARS PLP yeast: inhibitors of SARS-CoV papain-like protease in yeast | S. cerevisiae expressing SARS-CoV PLpro, growth rescue | Potency, µM (doses to about 32.9 µM), inactives show top-dose activity, positive = growth rescue, actives largely listed as activators | actives 0.19% (n = 330,000) | AID 485353; calls by dose curve; further: potency means the concentration at half of the fitted maximal effect; 0% is about no effect; nearly all actives have a fitted effect of over 55% in size
Shiga toxin inh: inhibitors of Shiga toxin in Vero cells | AID 2315 | inhibition, % at 38.7 µM | Vero cells, Shiga toxin protein synthesis inhibition reporter | actives 9.2% (n = 290,000); in the data active means inhibition mostly above about 28%, no sharp cut-off; inactive means mostly below about 43%; further: 0% is about no effect
AmpC detergent: blocks E. coli AmpC beta-lactamase in detergent assay. AmpC hydrolysis of nitrocefin, absorbance 480 nm, 0.01% Triton. AID 485294. Potency, µM (top dose mostly 114 µM), for the others: top-dose activity change, negative = inhibition, usual class: inhibitors. actives 0.041% (n = 370,000);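 further: potency means the concentration at half of the fitted maximal effect; 0% = no-compound wells and -100% = no-enzyme wells; nearly all actives have a fitted effect of over 25% in size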
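20 mM phosphate pH 7.0 + 0.01% (detergent screen) or 0.0001% Triton X-100; 5.3 nM AmpC reagent; cpd preinc 15 min RT; nitrocefin (800 uM stock) to start; A480 q20 s × 4 min; Activity was normalised to no-enzyme and no-compound control wells.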
* hit, by the source's call; ? = inconclusive; nt = no result shown; + = active, no number; [ ] = another dose, or the depositor's remark. Only a selection was taken, and hits are over-represented in it overall. Unless noted, the call rests on the fitted dose curve; in most records, active means well fitted curve in the direction sought with a large enough effect; inconclusive means small, poorly fitted or top-dose-only effect, or another doubt; inactive means no such curve, though single readings can be large; an effect the other way counts as inactive or inconclusive.

SMILES	AmpC inh no detg	CHX counter	AMA1-RON2 inh	SARS PLP yeast	Shiga toxin inh	AmpC detergent
O=C(Nc1nc(COc2ccccc2)cs1)C1CCC1	-20%	37*	21%	-9%	89*	-11%
CCN(CC)c1ccc(/C=C2\C(=O)N(c3nnc(C)c(=O)[nH]3)N=C2C)cc1	139%	8	14µM*	-1%	23	0%
CCOC(=O)[C@H]1[C@H]2COc3ccc(C)cc3[C@@H]2N2C(=O)c3cc(C)ccc3NC(=O)[C@@]12C	-22%	nt	-3%	3%	nt	nt
Cc1ccc(Nc2nc(N)c([N+](=O)[O-])c(NCc3ccco3)n2)cc1	-43%	34*	-21%	9%	55*	-6%
COc1ccc(/C=C2\N=C(C)OC2=O)cc1OC(C)=O	-7%	-4	1%	0%	-1	-12%
O=C1OCc2ccc(NC(=O)C3CC3)cc21	3%	3	-11%	-2%	16	1%
COc1ccc(-c2cccc(C(=O)NCC(=O)O)c2)cc1	-19%	23*	4%	-1%	35*	-6%
CC(=O)Nc1ccc(S(=O)(=O)Nc2cccc(-c3cn4c(n3)SCC4)c2)cc1	-34%	-3	-8%	4%	-4	0%
COc1ccc(C(=O)CC(Nc2ccc([N+](=O)[O-])cc2)c2ccc(Cl)cc2)cc1 (centres undefined)	-32%	10*	8%	-10%	14	5%
O=C(NC(c1ccc(Cl)cc1)c1c(O)ccc2ccccc12)c1ccccc1 (centres undefined)	-23%	33*	0%	-2%	-4	-3%
COc1cc(C(C)=O)ccc1Oc1ncnc2c1cnn2-c1ccc(C)c(C)c1	-5%	32*	5%	-15%	63*	-1%
O=c1oc2ccccc2cc1-c1csc(Nc2nc3ccc(F)cc3s2)n1	-27%	2	nt	15%	15	1%
Cc1cccc(N2CCN(C(=O)CNC(=O)C3CCCCC3)CC2)c1C	20%	nt	-22%	2%	nt	?
C[C@H](CO)N1C[C@H](C)[C@@H](CN(C)S(C)(=O)=O)Oc2ccc(NC(=O)C3CCCCC3)cc2C1=O	7%	nt	22%	-5%	nt	nt
Nc1nc(Cl)cc(-c2ccccc2)n1	-15%	1	18%	0%	-3	3%
O=C1CCN(Cc2ccccc2)CCN1[C@H](CO)c1ccccc1	40%	1	-3%	4%	-1	-13%
O=C(Nc1ccc(Cl)c(Cl)c1)Nc1ccccc1O	?	57*	-10%	-30%	91*	-4%
COc1ccc(C2C(C(=O)c3ccco3)=C(O)C(=O)N2c2nnc(C)s2)cc1 (centres undefined)	2%	55*	15%	-1%	76*	-1%
CCCCN(CC)C(=O)c1ccc(Cl)c(Cl)c1	1%	14*	13%	1%	29	-4%
Cc1cccc(CC(=O)NC2CCCCCC2)c1	30%	14*	4%	-4%	76	-19%
COc1ccc(C2CC(c3ccccc3)=NN2C(=O)CSc2ncn[nH]2)cc1 (centres undefined)	-1%	17*	2%	-1%	36	1%
CCCCCn1cnc2sc(CC)cc2c1=O	-2%	66*	9%	-3%	+	-1%
O=C(Nc1ccc(Br)cc1)/C(=C/c1cccc([N+](=O)[O-])c1)NC(=O)C1CCCCC1	-30%	-2	14%	-9%	30	-2%
COc1ccc(OC)c(-c2csc(N(C)C(=O)c3ccco3)n2)c1	-18%	1	12%	-1%	nt	?
COc1ccc(OC)c(NC(=O)c2ccc(S(=O)(=O)N3CCN(C)CC3)cc2)c1	18%	-2	-3%	9%	-24	?
COc1ccccc1N(CC(=O)N1CCN(c2ccccc2)CC1)S(=O)(=O)c1ccc(C)cc1	90%	-2	-16%	-2%	-8	-1%
CCOC(=O)c1sc2nccc(N(C)C)c2c1N=CNOCc1c(F)cccc1Cl	46%	25*	66%	-13%	35	-2%
CCC1CCCCN1C(=O)c1ccccc1OC1CCN(S(C)(=O)=O)CC1 (centres undefined)	63%	-2	-4%	-1%	0	5%
COc1ccc(NC(=O)[C@@H]2CCCN2C(=O)[C@@H]2Cc3ccccc3CN2C(=O)OC(C)(C)C)cc1	116%	23	2%	-3%	22	1%
CN(C)S(=O)(=O)c1ccc(C(=O)Nc2ccc(CCC(=O)N3CCCC3)cc2)cc1	-7%	-2	0%	11%	-4	-10%
